Measured values as given in PubChem BioAssay (Tox21).
Where “and” joins values, the source holds several entries; their conditions need not be identical. Equal values may be shown once. Inconclusive results are not listed. A call without a number means that no potency is given here. Some compounds were tested as several samples or in several runs, with calls that do not always agree. Calls of active or inactive are those of the source. Unless noted, calls come from the whole dose curve; as a rule, active = well fitted curve in the direction sought with a large enough effect in the repeat runs; inconclusive = weak or mixed curves; inactive = no such curve, though single readings can be large; an effect the other way counts as inactive or inconclusive.

Key:
[1] = molecular target: Thyrotropin receptor (Homo sapiens) (UniProt P16473); experiment: qHTS assay to identify small molecule antagonists of the thyroid stimulating hormone receptor (TSHR) signaling pathway (AID 1259385; calls by dose curve; note: nearly all actives have a fitted effect of over 20% in size)
Procedure, shortened: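 TSHR-HEK293 cells (800/well) plated 18 h, then compounds with Ro20-1724 and TSH at 1.5 ng/mL final, 30 min at room temperature. cAMP quantified by HTRF (cAMP-d2/anti-cAMP-cryptate, 1 h); 15 concentrations in triplicate.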

[2] = qHTS assay to identify small molecule agonists of the estrogen receptor alpha (ER-alpha) signaling pathway in the presence of an antagonist - cell viability counter screen (AID 1259386);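 note: cells exposed to compounds for 22 h at 37 °C before the viability read; nearly all actives have a fitted effect of over 30% in size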; note: potency is the fitted concentration of half-maximal effect
Procedure, shortened: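 In this counter screen, compound effects on VM7Luc4E2 viability were tested in the presence of the antagonist ICI-182,780 at 10.0nM final. Compounds were dosed at 15 concentrations, exposure lasted 22hr, and the CellTiter-Fluor signal was read.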

[3] = molecular target: Progesterone receptor (Homo sapiens) (UniProt P06401); experiment: qHTS assay to identify small molecule agonists of the progesterone receptor (PR) signaling pathway (AID 1346784; calls by dose curve; note: nearly all actives have a fitted effect of over 30% in size; note: potency is the fitted concentration of half-maximal effect)
Procedure, shortened: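 Using charcoal-stripped serum (2%) to limit endogenous steroids, PR-UAS-bla HEK 293T cells received compounds for 16 hr at 37C after 6 hr plating; beta-lactamase FRET fluorescence was recorded following 2 hr substrate loading at room temperature.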

[4] = molecular target: Progesterone receptor (Homo sapiens) (UniProt P06401); experiment: qHTS assay to identify small molecule antagonists of the progesterone receptor (PR) signaling pathway (AID 1346795; active = well fitted inhibition curve with a large enough effect in the signal ratio in the repeat runs, not every such curve was filed as active; the % refers to the signal ratio; note: potency is the fitted concentration of half-maximal effect)
Procedure, shortened: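 Inhibition of R5020-induced (1 nM final) beta-lactamase reporter signal in PR-UAS-bla HEK293T cells was scored by FRET fluorescence after overnight (16 hr) compound treatment.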

[5] = qHTS assay to identify small molecule antagonists of the progesterone receptor (PR) signaling pathway - cell viability counter screen (AID 1346798); note: nearly all actives have a fitted effect of over 50% in size; note: potency is the fitted concentration of half-maximal effect
Procedure, shortened: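 ATP content as viability readout: CellTiter-Glo luminescence, 30 min room temperature, in PR-UAS-bla HEK293T cells after 16 hr compound/R5020 treatment at 37C and 5% CO2.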

[6] = qHTS assay to identify small molecule agonists of the progesterone receptor (PR) signaling pathway - cell viability counter screen (AID 1346799; calls by dose curve; note: nearly all actives have a fitted effect of over 45% in size; note: potency is the fitted concentration of half-maximal effect)
Procedure, shortened: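 Cytotoxicity in PR-bla HEK293T cells: 16 h compound, 37C; CellTiter-Glo added post-FRET read; luminescence after 30 min RT.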

[7] = qHTS assay to identify small molecule antagonists of the TGF-beta/Smad signaling pathway - cell viability counter screen (AID 1346824); note: nearly all actives have a fitted effect of over 50% in size
Procedure, shortened: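 SBE-bla HEK 293T cells, incubated overnight, then compound plus 0.25 ng/mL TGF-beta1 (stock added) for 5 hr at 37 C. Viability was read in the same wells by CellTiter-Glo luminescence after 30 min at room temperature.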

[8] = qHTS assay to identify small molecule agonists of the TGF-beta/Smad signaling pathway - cell viability counter screen (AID 1346829); note: nearly all actives have a fitted effect of over 45% in size; note: potency is the fitted concentration of half-maximal effect
Procedure, shortened: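 Luminescence from CellTiter-Glo, read after a 30 min room-temperature incubation, gives cell viability of SBE-bla HEK 293T cells treated 5 hr with compounds at 37 C.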

[9] = molecular target: Thyrotropin-releasing hormone receptor (Homo sapiens) (UniProt P34981); experiment: qHTS assay to identify small molecule antagonists of the thyrotropin-releasing hormone receptor (TRHR) signaling pathway (AID 1346877; active = well fitted inhibition curve with a large enough effect in the repeat runs, not every such curve was filed as active; note: series mostly up to about 51 µM)
Procedure, shortened: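 Kinetic fluorescence (3 min, 1 s resolution) following stimulation with TRH at 1 nM final; HEK293 cells bearing human TRHR; 5 min compound preincubation at RT; concentration-response over 15 points, triplicates.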

[10] = qHTS assay to identify small molecule agonists of the TGF-beta/Smad signaling pathway (AID 1346859; active = well fitted activation curve with a large enough effect in the signal ratio in the repeat runs, not every such curve was filed as active; the % refers to the signal ratio; note: series mostly up to about 77 µM)
Procedure, shortened: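 Stable Smad binding element-beta-lactamase HEK 293T cells; 5 hr compound exposure at 37 C under 5% CO2; 2 hr room-temperature substrate step; fluorescence excited at 405 nm, collected at 460 nm and 530 nm.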

Chain of Thyrotropin receptor (Homo sapiens) (P16473 whole entry, looked up): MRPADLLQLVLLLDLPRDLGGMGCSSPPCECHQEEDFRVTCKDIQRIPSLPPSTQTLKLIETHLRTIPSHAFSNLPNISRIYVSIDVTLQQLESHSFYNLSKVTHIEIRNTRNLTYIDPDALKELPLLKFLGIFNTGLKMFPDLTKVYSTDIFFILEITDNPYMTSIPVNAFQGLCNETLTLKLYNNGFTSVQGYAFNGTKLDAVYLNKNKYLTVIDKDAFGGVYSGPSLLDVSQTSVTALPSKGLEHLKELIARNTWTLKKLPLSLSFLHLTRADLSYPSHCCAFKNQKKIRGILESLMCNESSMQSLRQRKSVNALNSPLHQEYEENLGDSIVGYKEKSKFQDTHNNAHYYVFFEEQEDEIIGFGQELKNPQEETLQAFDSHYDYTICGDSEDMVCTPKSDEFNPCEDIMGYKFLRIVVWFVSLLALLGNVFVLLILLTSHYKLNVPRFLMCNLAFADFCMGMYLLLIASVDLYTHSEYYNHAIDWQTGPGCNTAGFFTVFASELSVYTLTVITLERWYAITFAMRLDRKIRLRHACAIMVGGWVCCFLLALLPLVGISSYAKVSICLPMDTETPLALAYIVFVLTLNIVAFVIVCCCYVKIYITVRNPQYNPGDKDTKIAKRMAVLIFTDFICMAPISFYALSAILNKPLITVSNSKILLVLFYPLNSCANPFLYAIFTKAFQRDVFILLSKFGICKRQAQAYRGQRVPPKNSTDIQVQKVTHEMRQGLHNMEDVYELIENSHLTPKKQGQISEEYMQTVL
Chain of Progesterone receptor (Homo sapiens) (P06401 whole entry, looked up): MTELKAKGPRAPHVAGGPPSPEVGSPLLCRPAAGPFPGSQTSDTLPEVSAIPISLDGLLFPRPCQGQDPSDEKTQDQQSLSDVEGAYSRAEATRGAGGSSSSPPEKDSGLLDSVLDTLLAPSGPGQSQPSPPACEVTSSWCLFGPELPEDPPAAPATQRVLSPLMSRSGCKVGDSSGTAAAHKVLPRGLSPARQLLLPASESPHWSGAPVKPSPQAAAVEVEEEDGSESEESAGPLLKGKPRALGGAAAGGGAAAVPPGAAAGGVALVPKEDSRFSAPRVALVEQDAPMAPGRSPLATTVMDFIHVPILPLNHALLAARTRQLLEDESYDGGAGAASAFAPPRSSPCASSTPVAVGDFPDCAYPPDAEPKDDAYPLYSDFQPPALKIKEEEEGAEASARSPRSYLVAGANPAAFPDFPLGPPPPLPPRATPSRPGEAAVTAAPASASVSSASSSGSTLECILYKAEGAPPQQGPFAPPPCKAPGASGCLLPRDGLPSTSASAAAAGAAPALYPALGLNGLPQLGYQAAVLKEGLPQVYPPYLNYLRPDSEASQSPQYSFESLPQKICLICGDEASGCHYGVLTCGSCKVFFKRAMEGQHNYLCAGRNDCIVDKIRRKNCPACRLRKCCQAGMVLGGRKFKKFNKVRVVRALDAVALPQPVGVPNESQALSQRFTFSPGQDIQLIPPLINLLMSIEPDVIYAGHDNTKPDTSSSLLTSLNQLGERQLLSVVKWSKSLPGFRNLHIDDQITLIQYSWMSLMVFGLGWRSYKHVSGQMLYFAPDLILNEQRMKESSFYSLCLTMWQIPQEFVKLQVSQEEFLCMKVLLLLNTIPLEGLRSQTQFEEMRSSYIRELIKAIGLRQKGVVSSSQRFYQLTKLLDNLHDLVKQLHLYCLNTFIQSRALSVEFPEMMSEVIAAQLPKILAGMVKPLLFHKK
Chain of Thyrotropin-releasing hormone receptor (Homo sapiens) (P34981 whole entry, looked up): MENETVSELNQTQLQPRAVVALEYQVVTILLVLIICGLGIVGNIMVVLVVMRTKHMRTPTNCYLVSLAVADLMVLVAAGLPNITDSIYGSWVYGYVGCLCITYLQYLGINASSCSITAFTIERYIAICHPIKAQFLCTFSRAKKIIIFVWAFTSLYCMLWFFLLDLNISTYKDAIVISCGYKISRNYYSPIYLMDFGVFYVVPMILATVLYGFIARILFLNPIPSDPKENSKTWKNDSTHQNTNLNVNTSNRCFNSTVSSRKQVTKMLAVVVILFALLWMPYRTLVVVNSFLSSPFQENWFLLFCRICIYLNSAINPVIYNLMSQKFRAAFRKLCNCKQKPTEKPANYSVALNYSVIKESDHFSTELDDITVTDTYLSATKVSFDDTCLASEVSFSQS

| SMILES | outcome [1] | Potency [2] | Potency [3] | Potency [4] | Potency [5] | Potency [6] | Potency [7] | Potency [8] | outcome [9] | outcome [10] |
| --- | --- | --- | --- | --- | --- | --- | --- | --- | --- | --- |
| CCn1cc(C(=O)O)c(=O)c2ccc(C)nc21 | inactive | inactive | inactive | inactive | inactive | inactive | inactive | inactive | inactive |  |
| C=C(C)C(N)=O | inactive | inactive | inactive | inactive | inactive | inactive | inactive | inactive | inactive | inactive |
| COC1=CC(=O)C[C@@H](C)[C@]12Oc1c(Cl)c(OC)cc(OC)c1C2=O | inactive | inactive | inactive | 27.1 µM (active) and 30.6 µM (active) | inactive | inactive | inactive | inactive | inactive |  |
| Cn1cnc2c1c(=O)[nH]c(=O)n2C | inactive | inactive | inactive | inactive | inactive | inactive | inactive | inactive | inactive | inactive |
| N[C@@H](Cc1c[nH]c2ccccc12)C(=O)O | inactive | inactive | inactive | inactive | inactive | inactive | inactive | inactive | inactive | inactive |
| CC1=NN(c2ccccc2)C(=O)C1 | inactive | inactive | inactive | inactive | inactive | inactive | inactive | inactive | inactive |  |
| C[C@]12CC[C@@H]3c4ccc(O)cc4C[C@@H](CCCCCCCCCS(=O)CCCC(F)(F)C(F)(F)F)[C@H]3[C@@H]1CC[C@@H]2O (some centres undefined) | inactive | inactive | inactive | 1.72 µM (active) | inactive | inactive | inactive | inactive | inactive | inactive |
| COc1ccccc1O | inactive | inactive | inactive | inactive | inactive | inactive | inactive | inactive | inactive | inactive |
| COc1ccc(C(=O)c2ccccc2)c(O)c1 | inactive | inactive | inactive | 30.1 µM (active) | inactive | inactive | inactive | inactive | inactive |  |
| O=C(O)CCCCC1CCSS1 (centres undefined) | inactive | inactive | inactive | inactive | inactive | inactive | inactive | inactive | inactive |  |
| COCCOCCOC | inactive | inactive | inactive | inactive | inactive | inactive | inactive | inactive | inactive | inactive |
| NC(=O)NO | inactive | inactive | inactive | inactive | inactive | inactive | inactive | inactive | inactive |  |
| NC(=O)OCC(COC(N)=O)c1ccccc1 | inactive | inactive | inactive | inactive | inactive | inactive | inactive | inactive | inactive | inactive |
| COc1cc(C=O)ccc1O | inactive | inactive | inactive | inactive | inactive | inactive | inactive | inactive | inactive | inactive |
| C/C=C/c1ccc(O)c(OC)c1 | inactive | inactive | inactive | inactive | inactive | inactive | inactive | inactive | inactive |  |
| Nc1ccc(N=Nc2ccccc2)c(N)n1 | inactive | 30.8 µM (active) and 24.3 µM (active) and 26.6 µM (active) | inactive | 43.3 µM (active) | inactive | inactive | inactive | inactive | inactive |  |
| CCOC(=O)C(C)(C)Oc1ccc(Cl)cc1 | inactive | inactive | inactive | inactive | inactive | inactive | inactive | inactive | inactive |  |
| NC(=O)N1c2ccccc2C=Cc2ccccc21 |  | inactive | inactive | inactive | inactive | inactive | inactive | inactive | inactive |  |
| O=C1OC(c2ccc(O)cc2)(c2ccc(O)cc2)c2ccccc21 | inactive | inactive | inactive | 24.3 µM (active) | inactive |  | inactive | inactive |  | inactive |
| O=c1c(-c2ccc(O)cc2)coc2cc(O)cc(O)c12 | inactive | inactive | inactive | 23.9 µM (active) and 17.2 µM (active) and 13.3 µM (active) | inactive |  | inactive | inactive |  | inactive |
| C#C[C@]1(O)CC[C@H]2[C@@H]3CCc4cc(O)ccc4[C@H]3CC[C@@]21C | inactive | inactive | 0.271 µM (active) |  |  |  | inactive | inactive | inactive |  |
| COc1cc2c(c(OC)c1OC)-c1ccc(OC)c(=O)cc1[C@@H](NC(C)=O)CC2 |  | inactive | inactive |  |  |  | inactive | inactive |  |  |
| O=C(O)Cc1cccc2ccccc12 | inactive | inactive | inactive and 1.37 µM (active) | inactive |  | inactive and 21.7 µM (active) | inactive | inactive | inactive |  |
| C[C@]12C[C@H](O)[C@H]3[C@@H](CCC4=CC(=O)CC[C@@]43C)[C@@H]1CC[C@@H]2C(=O)CO | inactive | inactive | 0.971 µM (active) | inactive | inactive |  | inactive | inactive |  | inactive |

| SMILES | outcome [1] | Potency [2] | Potency [3] | Potency [4] | Potency [5] | Potency [6] | Potency [7] | Potency [8] | outcome [9] | outcome [10] |
| --- | --- | --- | --- | --- | --- | --- | --- | --- | --- | --- |
| COC(=O)c1ccc(C=O)cc1 |  | inactive | inactive | inactive | inactive | inactive | inactive | inactive |  | inactive |
| Cc1cccc(Nc2cc(Cl)nc(SCC(=O)O)n2)c1C | inactive | inactive | inactive |  | inactive | inactive | inactive | inactive | inactive |  |
| NC(N)=NC(N)=NCCc1ccccc1 | inactive | inactive | inactive | inactive |  |  | inactive | inactive |  |  |
| C[C@]12CC[C@@H]3c4ccc(O)cc4CC[C@H]3[C@@H]1CCC2=O |  | inactive | inactive |  | inactive | inactive | inactive | inactive | inactive |  |
| CC1=C(/C=C/C(C)=C/C=C/C(C)=C/C(=O)O)C(C)(C)CCC1 |  | inactive | inactive | inactive | inactive | inactive | inactive | inactive | inactive |  |
| CC(C)Cc1ccc(C(C)C(=O)O)cc1 (centres undefined) | inactive | inactive | inactive | inactive | inactive | inactive |  | inactive | inactive |  |
| CC(C)CC(C)CC(O)CC(C)C (centres undefined) |  | inactive | inactive | inactive | inactive | inactive | inactive | inactive | inactive | inactive |
| Cc1c(N(C)CS(=O)(=O)O)c(=O)n(-c2ccccc2)n1C | inactive | inactive | inactive | inactive | inactive | inactive | inactive | inactive | inactive |  |
| CC(=O)/C=C/C1=C(C)CCCC1(C)C |  | inactive | inactive | inactive | inactive | inactive | inactive | inactive | inactive | inactive |
| CN(C)Cc1cc(CN(C)C)c(O)c(CN(C)C)c1 | inactive | inactive | inactive | inactive | inactive | inactive | inactive | inactive | inactive |  |
| C#C[C@]1(O)CC[C@H]2[C@@H]3CCC4=CC(=O)CC[C@@H]4[C@H]3CC[C@@]21CC | inactive | inactive |  | inactive | inactive |  | inactive | inactive |  | inactive |
| NCCNc1cccc2ccccc12 |  | inactive | inactive | inactive |  | inactive | inactive | inactive | inactive | inactive |
| CC(C)(C)NCC(O)c1ccc(O)c(CO)c1 (centres undefined) | inactive | inactive | inactive | inactive | inactive | inactive | inactive | inactive | inactive |  |
| CCCCOCCOCCOC(C)=O |  | inactive | inactive | inactive | inactive | inactive | inactive | inactive | inactive | inactive |
| COCC(C)N (centres undefined) | inactive | inactive |  |  | inactive | inactive | inactive | inactive | inactive |  |
| CCN1CCCC1=O | inactive | inactive |  |  | inactive | inactive | inactive | inactive | inactive |  |
| Cc1cccc(C)c1O |  | inactive | inactive | inactive | inactive | inactive | inactive | inactive | inactive |  |
| C[C@]12C=CC(=O)C=C1CC[C@@H]1[C@@H]2C(=O)C[C@@]2(C)[C@H]1CC[C@]2(O)C(=O)CO | inactive | inactive | inactive |  | inactive | inactive | inactive | inactive |  |  |
| Cc1cnc(NC(=O)C2=C(O)c3ccccc3S(=O)(=O)N2C)s1 |  | 43.4 µM (active) and inactive | inactive | inactive | inactive | inactive |  | inactive | inactive | inactive |
| CCCCOCCOCCSC#N | inactive | inactive |  |  | inactive | inactive | inactive | inactive | inactive | inactive |
| Nc1cccc(N)c1 |  | inactive |  |  | inactive | inactive | inactive | inactive | inactive | inactive |
| C1CNCCN1 | inactive | inactive | inactive | inactive | inactive | inactive | inactive | inactive | inactive |  |
| CC(C)(C)CC(C)(C)c1ccc(O)c(-n2nc3ccccc3n2)c1 | inactive | inactive | inactive | inactive | 49.2 µM (active) |  |  | 44.3 µM (active) and inactive | inactive | inactive |
